Measurements published in PubChem BioAssay (NCATS).
Results filed as inconclusive are left out. A number with no mark means an inactive call. Active and inactive are the calls of the source. Calls come from the whole dose curve; as a rule, active = well fitted inhibition curve with a large enough effect; inconclusive = small, poorly fitted or top-dose-only effect; inactive = flat fitted curve, though single readings scatter.

System: Zika virus NS2B-NS3 protease
Assay: Primary screen GU AMC qHTS for Zika virus inhibitors (AID 1347154);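 note: 0% = no-inhibitor control and -100% = no-enzyme control; nearly all actives have a fitted effect of over 70% in size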
Conditions: Zika NS2B-NS3 unlinked protease, AMC fluorogenic substrate; series mostly up to 54.1 µM; activity change, negative = inhibition: at the top concentration
Procedure, shortened: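 Unlinked Zika NS2B hydrophilic domain/NS3 protease domain noncovalent complex (25 nM final) in 10 mM Tris-HCl pH 8.0, 0.01% Tween 20, with AMC peptide substrate. Fluorescence (ex 340, em 450 nm) change over 15 min, room temperature; percent inhibition fitted to 4-parameter Hill equation.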

| SMILES | activity change, negative = inhibition | Potency |
| --- | --- | --- |
| COc1cc2c(cc1OC)CN(C(=O)[C@H](C)N[C@@H](CCc1ccccc1)C(=O)O)[C@H](C(=O)O)C2 | -1.93% |  |
| O=C1Cc2cc(Cl)ccc2N1 | -0.748% |  |
| CC[N+](CC)(CC)CCOC(=O)C(C1CCCC1)C1CCCC1 | -1.55% |  |
| OC[C@]1(O)OC[C@@H](O)[C@H](O)[C@@H]1O | -1.66% |  |
| CCCc1c2oc(C(=O)O)cc(=O)c2cc2c(=O)cc(C(=O)O)n(CC)c12 | -2.04% |  |
| C=CC[N+]1([C@H]2C[C@H]3[C@@H]4CC[C@H]5C[C@H](OC(C)=O)[C@@H](N6CCCCC6)C[C@]5(C)[C@H]4CC[C@]3(C)[C@H]2OC(=O)CC)CCCCC1 | -0.881% |  |
| C[C@@H]1C[C@H]2[C@@H]3CCC4=CC(=O)C=C[C@]4(C)[C@@]3(F)[C@@H](O)C[C@]2(C)[C@@]1(O)C(=O)COC(=O)c1ccncc1 | 1.11% |  |
| COc1ccc2c(c1)CCCC2=O | 1.47% |  |
| CCOC(=O)N1CCC(Nc2ccc(Cl)cc2N)CC1 | -18.6% |  |
| O=S(=O)(O)c1ccc2nc(-c3ccccc3)[nH]c2c1 | -11.1% |  |
| O=C1CC2(CCCC2)CC(=O)N1CCNCC1COc2ccccc2O1 (configuration not stated) | -4.74% |  |
| O=C(O)[C@H](O)[C@@H](O)[C@H](O[C@@H]1O[C@H](CO)[C@H](O)[C@H](O)[C@H]1O)[C@H](O)CO | -2.59% |  |
| CCCCCCn1c(=O)c2c(ncn2C)n(C)c1=O | 5.34% |  |
| CCOC(=O)N1CCC(n2c(=O)[nH]c3cc(Cl)ccc32)CC1 | 0.623% |  |
| CN(C)C(=O)CNC(=O)Cc1ccccc1 | 6.25% |  |
| CN(C)CCOC1=Cc2ccccc2Sc2ccc(Cl)cc21 | -5.08% |  |
| O=P(O)(O)OCC(O)CO (configuration not stated) | -2.05% |  |
| O=C(O)c1ccc(OCCN2CCCCC2)cc1 | 0.736% |  |
| C=CCOc1cc(Cl)ccc1C(=O)NCCN(CC)CC | -5.15% |  |

| SMILES | activity change, negative = inhibition | Potency |
| --- | --- | --- |
| Nc1ncnc2nc[nH]c12 | -3.53% |  |
| Cc1cc(C(C)(C)C)c(O)c(C(C)(C)C)c1 | -1.15% |  |
| O=C(O)c1ccccc1Nc1cc(Cl)ccc1C(=O)O | -8.54% [at 25.8 µM] |  |
| C[C@@H](C1=C(CCN(C)C)Cc2ccccc21)c1ccccn1 |  | inactive |
| CC(COc1ccccc1)NN (configuration not stated) | 1.79% |  |
| Nc1c[n+](N2CCOCC2)no1 |  | inactive |
| CC(=O)OC/C=C(C)/C=C/C=C(C)/C=C/C1=C(C)CCCC1(C)C |  | inactive |
| O=C1CC(c2ccc(Cl)cc2)CC(=O)N1 | 7.65% |  |
| CCN(CC)CC(=O)Nc1c(C)cccc1C(=O)OC | -2.42% |  |
| CN1C(=O)c2ccccc2C1=O | 1.93% [at 104 µM] |  |
| Cc1ncc([N+](=O)[O-])n1C | -0.323% |  |
| CC(=O)Nc1ccn(C2COC(COC(=O)c3ccccc3)O2)c(=O)n1 (configuration not stated) | 0.531% |  |
| Cc1oc(=O)oc1COC(=O)[C@@H]1N2C(=O)[C@@H](NC(=O)[C@H](N)c3ccccc3)[C@H]2SC1(C)C | -5.76% |  |
| Cc1cc(=O)oc2cc(O[C@@H]3SC[C@@H](O)[C@H](O)[C@H]3O)ccc12 | -13.8% |  |
| CCCCCCCC(=O)[O-].CCCCCCCC(=O)[O-].[Zn+2] | -10.5% |  |
| CN=C(N)NC(=O)Nc1c(C)cccc1C | -6.62% |  |
| CC(CC(C#N)(c1ccccc1)C(C)C)N(C)C (configuration not stated) | -3.06% |  |
| CC(C)C[C@H](NC(=O)CNC(=O)[C@H](Cc1ccc(O)cc1)NC(=O)[C@H](CO)NC(=O)[C@H](Cc1c[nH]c2ccccc12)NC(=O)[C@H](Cc1cnc[nH]1)NC(=O)[C@@H]1CCC(=O)N1)C(=O)N[C@@H](CCCN=C(N)N)C(=O)N1CCC[C@H]1C(=O)NCC(N)=O (stereo in doubt) | -2.21% |  |
